Screening results from PubChem.
TRPV1 PAM = enhances activation of the human vanilloid receptor TRPV1; TRPV1-expressing cells, Fluo-8 calcium influx, capsaicin EC20 potentiation; potentiation, % at 8.33 µM; 320,000 tested, 0.02% active; AID 540277; in the data active = potentiation above about 80%; inconclusive = between about 30% and that limit; note: 0% is about no effect
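Cells expressing TRPV1 were dye-loaded with Fluo-8 and read kinetically: 10 s baseline, 3 min after compound (agonist portion), then 2 min after EC20 capsaicin (allosteric enhancer portion). Calcium-bound dye fluorescence at 480/520 nm.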
D1 ag = agonists of human D1 dopamine receptor; activation, % at 2 µM; HEK293 T-REx D1 cells, calcium flux, agonist mode; 360,000 tested, 1% active; AID 504660; P21728; in the data active = activation above about 30%; note: 0% is about no effect
Target sequence (P21728 whole entry, looked up): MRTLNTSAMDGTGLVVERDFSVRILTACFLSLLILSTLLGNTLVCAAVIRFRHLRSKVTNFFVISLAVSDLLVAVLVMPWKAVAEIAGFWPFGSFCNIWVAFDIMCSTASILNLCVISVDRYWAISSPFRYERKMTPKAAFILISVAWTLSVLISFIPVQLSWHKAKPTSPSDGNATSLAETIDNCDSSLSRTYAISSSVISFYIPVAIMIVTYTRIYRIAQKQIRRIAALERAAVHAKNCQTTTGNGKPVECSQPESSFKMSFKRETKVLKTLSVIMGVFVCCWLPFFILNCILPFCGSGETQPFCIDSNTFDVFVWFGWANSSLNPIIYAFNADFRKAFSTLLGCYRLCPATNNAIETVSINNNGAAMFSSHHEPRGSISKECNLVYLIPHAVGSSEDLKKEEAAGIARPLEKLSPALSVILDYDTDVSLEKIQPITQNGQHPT
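Tetracycline-induced HEK293 TREx D1 cells, force-coupled to calcium signalling, were dye-loaded with a no-wash calcium kit. Compound was pin-added after a 10 s baseline. Fluorescence was read kinetically at 1 cycle/s for 180 s, with calcium rises flagged as agonism.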
D1 PAM = potentiators of human D1 dopamine receptor; potentiation, % at 10 µM; HEK293 TREx D1 cells, calcium flux, dopamine EC20 potentiation; 360,000 tested, 0.036% active; in the data active = potentiation above about 30%; note: 0% is about no effect
TRPV1 agonist = human TRPV1 agonism; AID 540275; TRPV1-expressing cells, Fluo-8 calcium influx, agonist mode; Q8NER1; activation, % at 8.33 µM; 320,000 tested, 0.19% active; in the data active = activation above about 80%; inconclusive = between about 30% and that limit; note: 0% is about no effect
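Cells expressing TRPV1 were dye-loaded with Fluo-8 and read kinetically: 10 s baseline, 3 min after compound (agonist portion), then 2 min after EC20 capsaicin (allosteric enhancer portion). Calcium-bound dye fluorescence at 480/520 nm.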
D1 antag = blocks dopamine activation of the human D1 receptor; P21728; HEK293 TREx D1 cells, calcium flux, dopamine EC80; stronger effect = lower value; activity change, negative = inhibition, % at 10 µM; 360,000 tested, 3.2% active; AID 504652; in the data active = activity change below about -30%; note: % is set by controls: 0 for no effect and ±100 for the full control effect
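Allosteric or orthosteric antagonism assessed as attenuation of the calcium response to EC80 dopamine, added 180 s after compound, in induced HEK293 Trex D1 cells loaded with no-wash calcium dye.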
Numbers without * were called inactive; ? = inconclusive; · = no result shown. Compounds with a hit are over-represented: about 4.2% of the library has one in this group of screens.

SMILES	TRPV1 PAM	D1 ag	D1 PAM	TRPV1 agonist	D1 antag
Cc1cccc(N2CCN(C(=O)C3CCCN(S(=O)(=O)c4ccc5c(c4)oc(=O)n5C)C3)CC2)c1C (stereo unspecified)	·	3.8	-1.5	·	-30.8*
COC(=O)C1=C(N)Oc2cc(C)n(C)c(=O)c2C1c1ccc(Cl)c(Cl)c1 (stereo unspecified)	-12.0	-0.2	-2.8	11.7	-33.0*
Cc1cccc(C(=O)NC(NCCc2ccccc2)C(Cl)(Cl)Cl)c1 (stereo unspecified)	17.3	19.2	-4.5	-1.3	-41.4*
Cc1ccc(Cn2ccnc2SCC(=O)Nc2ccccc2C(F)(F)F)cc1	·	6.5	-6.7	·	1.9
Cc1cccc(C)c1NC(=O)N1CCC(C(N)=O)(N2CCCCC2)CC1	·	0.2	-0.6	·	1.7
CCN1CCN(C(=O)NC2CC(=O)N(c3ccc(OC)cc3)C2)CC1 (stereo unspecified)	5.8	6.0	14.2	2.3	-4.1
COc1ccc(CNC(=O)C2CCC(CNS(=O)(=O)c3cccc4nsnc34)CC2)cc1 (stereo unspecified)	-32.1	3.4	-4.2	-0.2	-45.8*
O=C(Nc1ccc2c(c1)OCCO2)c1ccc(NC(=O)C2CCCO2)cc1 (stereo unspecified)	11.3	0.7	-6.2	-1.8	-49.3*
CCc1ccc(-c2nc(CN3CCC(C(=O)N4CCN(c5ccccn5)CC4)CC3)c(C)o2)cc1	2.5	168.3*	-6.0	-1.6	-54.7*
COc1cccc(CN(C(=O)COc2ccc(Cl)c(C)c2)C2CCS(=O)(=O)C2)c1 (stereo unspecified)	·	5.3	-1.0	·	0.9
Cc1cc(C)cc(C(=O)N(NC(=O)Nc2ccc(Cl)cc2)C(C)(C)C)c1	14.5	26.1	-4.7	13.4	-30.4*
O=C(NC(=S)Nc1nc(-c2ccccc2)cs1)c1cccnc1	-1.2	12.6	9.7	0.8	-0.1
Cc1ccc(/C=c2/sc3nnc(-c4ccccc4Cl)n3c2=O)o1	8.5	0.9	-3.1	-1.5	0.7
COc1cc(-c2ccno2)ccc1S(=O)(=O)N1CCN(c2cccc(Cl)c2)CC1	·	3.4	-3.0	·	6.0
Cc1cc(=O)n2c(C(=O)Nc3ccc(C)c(Cl)c3)c(C(=O)Nc3ccccc3)sc2n1	·	2.4	4.5	·	1.9
COc1ccccc1CNC(=O)COC(=O)C1=COCCO1	-21.0	0.5	0.9	0.1	-66.4*
Nc1ccc(N2CCN(c3ncc(C(F)(F)F)cc3Cl)CC2)c(C(F)(F)F)c1	·	0.2	-0.6	·	23.2
COc1ccc(C2C=C(c3ccc(Cl)cc3)Nc3nc(-c4ccc(Cl)cc4)nn32)cc1 (stereo unspecified)	·	15.8	-3.5	·	-14.6
O=C(CSc1oc(-c2ccc(F)cc2)nc1S(=O)(=O)c1ccccc1)NC1CCCCC1	·	-0.9	0.3	·	2.9
CCOc1cc(-c2ccc(OC(=O)c3ccc(OC)cc3)c(OC)c2)cc(=O)c2c(C)oc(C)c12	·	8.6	-1.5	·	9.0
CCc1cccc(NC(=O)CCc2nc3cccnc3n2Cc2ccc(OC)cc2)c1	·	6.5	-3.3	·	1.2
Cc1nc([N+](=O)[O-])cn1Cc1cccc([N+](=O)[O-])c1	-7.3	3.2	-6.4	-1.0	-31.3*
CN(C)C(CNC(=O)c1cc(S(=O)(=O)N(C)c2ccccc2)ccc1Cl)c1cccs1 (stereo unspecified)	-17.0	11.6	-8.2	9.5	-44.0*
COc1ccc(NC(=O)Cn2c3ncccc3c(=O)n2-c2ccc(C)c(C)c2)c(OC)c1	·	2.3	-2.1	·	23.7
Cc1nc(-c2ccccc2)sc1C1(C)CC(c2cccc([N+](=O)[O-])c2)=NO1 (stereo unspecified)	-21.7	2.3	-0.9	27.4	-41.9*
SMILES	TRPV1 PAM	D1 ag	D1 PAM	TRPV1 agonist	D1 antag
O=C(Nc1ccc(C(=O)O)cc1)/C(=C\C=C\c1ccccc1)NC(=O)c1ccccc1Cl	22.0	0.9	-10.1	-3.2	3.7
COc1ccc(OC)c(NC(=O)CCN2CC(C)OC(C)C2)c1 (stereo unspecified)	-2.7	0.4	3.6	-3.2	6.8
CC(=O)c1ccc(S(=O)(=O)NCCCC(=O)N(C)Cc2ccc3c(c2)OCO3)cc1	-22.9	7.2	-8.8	3.9	-56.5*
O=C(c1ccc(COc2ccc(Cl)cc2)cc1)N1CCCCC1	2.1	7.8	·	?	8.8
Cc1ccc(C(=O)Nc2ccccc2[N+](=O)[O-])cc1S(=O)(=O)N1CCOCC1	-4.6	0.6	-5.9	20.7	-33.9*
CCc1nn(CC(=O)NCCCN(CC)CC)c(=O)c2cc3occc3n12	·	3.9	0.2	·	-4.8
Cc1ccc(C2CC(=O)n3nc(-c4ccc(F)cc4)nc3S2)cc1 (stereo unspecified)	·	1.3	-2.3	·	-0.1
CCCC[n+]1ccn(-c2nc3ccccc3nc2[N-]S(=O)(=O)c2ccc(Cl)cc2)c1	13.8	6.4	12.7	1.1	-39.8*
COC(=O)c1[nH]c2cc(OC)ccc2c1NC(=O)CN1CCC(C(N)=O)(N2CCCCC2)CC1	-12.2	-0.7	-2.5	10.1	18.0
